This is part of a sample that, as a whole, favours compounds with a hit. Of some 79,000 tested, about 15% had one in any assay. A number with no mark means an inactive call. Activity calls are given as the source filed them. Cut-off read from the data, not from the text of the source: active = growth inhibition above about 70%; inactive = the rest.
Tests used:
[1] = NCI Yeast Anticancer Drug Screen. Data for the rad52 strain (AID 147);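 note: 0% = growth of vehicle-treated control cultures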; settings: S. cerevisiae rad52 mutant growth inhibition, active compounds read high
Method in brief: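 Genetically altered yeast (DNA damage repair defect) treated with compound; inhibition calculated relative to vehicle.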

[2] = NCI Yeast Anticancer Drug Screen. Data for the wt1 strain (AID 149);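 note: 0% = growth of vehicle-treated wt1 cultures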; settings: S. cerevisiae wt1 strain (SPY 50644) growth inhibition, active compounds read high
Method in brief: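 Using yeast strain wt1, compound-induced growth inhibition was determined against vehicle-treated cultures.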

[3] = NCI Yeast Anticancer Drug Screen. Data for the rad50EPP+ strain (AID 151);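 note: 0% = growth of vehicle-treated control cultures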; settings: S. cerevisiae rad50 mutant strain, active compounds read high
Method in brief: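 Strain rad50EPP+; compound exposure; % growth inhibition vs vehicle.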

[4] = NCI Yeast Anticancer Drug Screen. Data for the mgt1 strain (AID 153); settings: S. cerevisiae mgt1 mutant growth inhibition, active compounds read high
Method in brief: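 Read-out: yeast growth inhibition vs vehicle control. Strain mgt1, drawn from a panel altered in DNA damage repair or cell cycle control.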

[5] = NCI Yeast Anticancer Drug Screen. Data for the rad50 strain (AID 155);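 note: 0% = growth of vehicle-only cultures of the same strain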; settings: S. cerevisiae rad50 strain growth inhibition, active compounds read high
Method in brief: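 Relative growth inhibition (compound vs vehicle) was measured in yeast with a defined repair-gene alteration.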

[6] = NCI Yeast Anticancer Drug Screen. Data for the mec2-1 strain (AID 157); settings: S. cerevisiae mec2-1 strain, active compounds read high
Method in brief: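 Cells of the genetically defined mec2-1 yeast strain are incubated with test compound. Inhibition of growth is calculated against vehicle-treated controls.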

[7] = NCI Yeast Anticancer Drug Screen. Data for the rad14 strain (AID 159);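 note: 0% = growth of vehicle-treated control cultures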; settings: S. cerevisiae rad14 strain growth inhibition, active compounds read high
Method in brief: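 Screen for anticancer potential: a yeast strain altered in DNA damage repair is grown with compound, and reduced growth is quantified against vehicle controls.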

[8] = NCI Yeast Anticancer Drug Screen. Data for the sgs1 mgt1 strain (AID 161);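 note: 0% = growth of cultures given vehicle only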; settings: S. cerevisiae sgs1 mgt1 strain, active compounds read high
Method in brief: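 Inhibition of yeast growth, normalised to vehicle-treated controls, is reported for a strain bearing genetic alterations in DNA damage repair.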

[9] = NCI Yeast Anticancer Drug Screen. Data for the CLN2oe strain (AID 163);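 note: 0% = growth of vehicle-only control cultures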; settings: S. cerevisiae CLN2oe strain, active compounds read high
Method in brief: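 Strain altered in cell-cycle control, incubated with compound; growth compared to solvent-treated controls.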

[10] = NCI Yeast Anticancer Drug Screen. Data for the cln2 rad14 strain (AID 165);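 note: 0% = growth equal to vehicle treated cultures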; settings: S. cerevisiae cln2 rad14 strain, active compounds read high
Method in brief: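 The screen exposed genetically defined yeast (cln2 rad14) to test compounds and scored growth inhibition relative to vehicle-treated controls.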

[11] = NCI Yeast Anticancer Drug Screen. Data for the bub3 strain (AID 167); settings: S. cerevisiae bub3 mutant strain, active compounds read high
Method in brief: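 Screening used yeast with an engineered genetic alteration affecting cell cycle control. Compound-exposed cultures were compared with vehicle cultures, and reduced growth was taken as inhibition.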

[12] = NCI Yeast Anticancer Drug Screen. Data for the wt2 strain (AID 169);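 note: 0% = growth of vehicle-treated yeast cultures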; settings: S. cerevisiae wt2 strain growth inhibition, active compounds read high
Method in brief: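 Steps: yeast strain treated with compound; growth recorded; inhibition calculated relative to cultures given vehicle alone.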

[13] = NCI Yeast Anticancer Drug Screen. Data for the mlh1 strain (AID 171);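 note: 0% = growth of vehicle-treated control cultures of the same strain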; settings: S. cerevisiae mlh1 strain growth inhibition, active compounds read high
Method in brief: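 Yeast screen: mutant strain plus compound, growth scored against vehicle control wells.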

[14] = NCI Yeast Anticancer Drug Screen. Data for the sgs1 strain (AID 173);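 note: 0% = growth of vehicle-only control cultures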; settings: S. cerevisiae sgs1 mutant, active compounds read high
Method in brief: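 Inhibition of yeast growth served as the measure. The mutant strain was treated with each compound, and growth was normalised to cultures receiving vehicle alone.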

[15] = NCI Yeast Anticancer Drug Screen. Data for the mlh1 rad18 strain (AID 175); settings: S. cerevisiae mlh1 rad18 strain growth inhibition, active compounds read high
Method in brief: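 Compound-treated yeast growth, normalised to vehicle controls. Strain bears defined DNA repair mutations.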

[16] = NCI Yeast Anticancer Drug Screen. Data for the rad18 strain (AID 177); settings: S. cerevisiae rad18 mutant growth inhibition, active compounds read high
Method in brief: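 Inhibition values reflect reduced yeast growth compared with vehicle-treated controls, using a strain engineered with a DNA damage repair defect.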

[17] = at 5.0 µM (retest, dose inferred, filed as 0.5)
[18] = at 50.0 µM (retest, dose inferred, filed as 5.0)

COc1cccc(C(c2cc3c(cc2O)OCO3)N2CCOCC2)c1OC (stereo unspecified)
growth inhibition ([1]; at 1.2 µM): -2%
growth inhibition ([1]; at 3.7 µM): 2%
growth inhibition ([1]; at 11.0 µM): 4%
growth inhibition ([1]; at 33.0 µM): 23%
growth inhibition ([1]; at 100.0 µM): 28%
growth inhibition ([2]; at 1.2 µM): -2%
growth inhibition ([2]; at 3.7 µM): -2%
growth inhibition ([2]; at 11.0 µM): -2%
growth inhibition ([2]; at 33.0 µM): 0%
growth inhibition ([2]; at 100.0 µM): 3%
growth inhibition ([3]; at 1.2 µM): -6%
growth inhibition ([3]; at 3.7 µM): -7%
growth inhibition ([3]; at 11.0 µM): 0%
growth inhibition ([3]; at 33.0 µM): 11%
growth inhibition ([3]; at 100.0 µM): 56%
growth inhibition ([4]; at 1.2 µM): -3%
growth inhibition ([4]; at 3.7 µM): -5%
growth inhibition ([4]; at 11.0 µM): 0%
growth inhibition ([4]; at 33.0 µM): -3%
growth inhibition ([4]; at 100.0 µM): 4%
growth inhibition ([5]; at 1.2 µM): -1%
growth inhibition ([5]; at 3.7 µM): 2%
growth inhibition [5, 17]: -3%
growth inhibition ([5]; at 11.0 µM): 1%
growth inhibition ([5]; at 33.0 µM): 14%
growth inhibition [5, 18]: 48%
growth inhibition ([5]; at 50.0 µM): 42.1%
growth inhibition ([5]; at 100.0 µM): 46%
growth inhibition ([6]; at 1.2 µM): -1%
growth inhibition ([6]; at 3.7 µM): -1%
growth inhibition [6, 17]: -1%
growth inhibition ([6]; at 11.0 µM): -2%
growth inhibition ([6]; at 33.0 µM): -2%
growth inhibition [6, 18]: -9%
growth inhibition ([6]; at 50.0 µM): 83.8% (active)
growth inhibition ([6]; at 100.0 µM): 37%
growth inhibition ([7]; at 1.2 µM): 0%
growth inhibition ([7]; at 3.7 µM): 4%
growth inhibition ([7]; at 11.0 µM): 7%
growth inhibition ([7]; at 33.0 µM): 10%
growth inhibition ([7]; at 100.0 µM): 21%
growth inhibition [8, 17]: 7%
growth inhibition [8, 18]: 79% (active)
growth inhibition ([8]; at 50.0 µM): 42.5%
growth inhibition ([9]; at 1.2 µM): -4%
growth inhibition ([9]; at 3.7 µM): -3%
growth inhibition ([9]; at 11.0 µM): -4%
growth inhibition ([9]; at 33.0 µM): 5%
growth inhibition ([9]; at 100.0 µM): 19%
growth inhibition [10, 17]: 1%
growth inhibition [10, 18]: 3%
growth inhibition ([10]; at 50.0 µM): -30.1%
growth inhibition ([11]; at 1.2 µM): -4%
growth inhibition ([11]; at 3.7 µM): -4%
growth inhibition [11, 17]: -13%
growth inhibition ([11]; at 11.0 µM): -9%
growth inhibition ([11]; at 33.0 µM): 4%
growth inhibition [11, 18]: 56%
growth inhibition ([11]; at 50.0 µM): 45%
growth inhibition ([11]; at 100.0 µM): 11%
growth inhibition ([12]; at 1.2 µM): -3%
growth inhibition ([12]; at 3.7 µM): -6%
growth inhibition ([12]; at 11.0 µM): 5%
growth inhibition ([12]; at 33.0 µM): 0%
growth inhibition ([12]; at 100.0 µM): -3%
growth inhibition ([13]; at 1.2 µM): -3%
growth inhibition ([13]; at 3.7 µM): -1%
growth inhibition ([13]; at 11.0 µM): 4%
growth inhibition ([13]; at 33.0 µM): 7%
growth inhibition ([13]; at 100.0 µM): 32%
growth inhibition ([14]; at 1.2 µM): -6%
growth inhibition ([14]; at 3.7 µM): -7%
growth inhibition ([14]; at 11.0 µM): 8%
growth inhibition ([14]; at 33.0 µM): 10%
growth inhibition ([14]; at 100.0 µM): 60%
growth inhibition [15, 17]: 19%
growth inhibition [15, 18]: 71% (active)
growth inhibition ([15]; at 50.0 µM): 9.25%
growth inhibition ([16]; at 1.2 µM): -3%
growth inhibition ([16]; at 3.7 µM): 0%
growth inhibition ([16]; at 11.0 µM): 4%
growth inhibition ([16]; at 33.0 µM): 10%
growth inhibition ([16]; at 100.0 µM): 36%

O=C(CCc1ccccc1)ON1C(=S)C(c2ccccc2)(c2ccccc2)N=C1Sc1ccccc1
growth inhibition ([1]; at 1.2 µM): 13%
growth inhibition ([1]; at 3.7 µM): 9%
growth inhibition ([1]; at 11.0 µM): 19%
growth inhibition ([1]; at 33.0 µM): 23%
growth inhibition ([1]; at 100.0 µM): 36%
growth inhibition ([2]; at 1.2 µM): 6%
growth inhibition ([2]; at 3.7 µM): 6%
growth inhibition ([2]; at 11.0 µM): 13%
growth inhibition ([2]; at 33.0 µM): 14%
growth inhibition ([2]; at 100.0 µM): 17%
growth inhibition ([3]; at 1.2 µM): 0%
growth inhibition ([3]; at 3.7 µM): -6%
growth inhibition ([3]; at 11.0 µM): 1%
growth inhibition ([3]; at 33.0 µM): 7%
growth inhibition ([3]; at 100.0 µM): 5%
growth inhibition ([4]; at 1.2 µM): 44%
growth inhibition ([4]; at 3.7 µM): 50%
growth inhibition ([4]; at 11.0 µM): 51%
growth inhibition ([4]; at 33.0 µM): 54%
growth inhibition ([4]; at 100.0 µM): 56%
growth inhibition ([5]; at 1.2 µM): 36%
growth inhibition ([5]; at 3.7 µM): 34%
growth inhibition [5, 17]: 91% (active)
growth inhibition ([5]; at 11.0 µM): 31%
growth inhibition ([5]; at 33.0 µM): 29%
growth inhibition [5, 18]: 96% (active)
growth inhibition ([5]; at 50.0 µM): 50%
growth inhibition ([5]; at 100.0 µM): 28%
growth inhibition ([6]; at 1.2 µM): 22%
growth inhibition ([6]; at 3.7 µM): 14%
growth inhibition [6, 17]: 23%
growth inhibition ([6]; at 11.0 µM): 6%
growth inhibition ([6]; at 33.0 µM): 7%
growth inhibition [6, 18]: 94% (active)
growth inhibition ([6]; at 50.0 µM): 61%
growth inhibition ([6]; at 100.0 µM): 26%
growth inhibition ([7]; at 1.2 µM): 20%
growth inhibition ([7]; at 3.7 µM): 20%
growth inhibition ([7]; at 11.0 µM): 27%
growth inhibition ([7]; at 33.0 µM): 21%
growth inhibition ([7]; at 100.0 µM): 36%
growth inhibition [8, 17]: -22%
growth inhibition [8, 18]: 37%
growth inhibition ([8]; at 50.0 µM): 56.6%
growth inhibition ([9]; at 1.2 µM): 4%
growth inhibition ([9]; at 3.7 µM): -8%
growth inhibition ([9]; at 11.0 µM): -4%
growth inhibition ([9]; at 33.0 µM): 19%
growth inhibition ([9]; at 100.0 µM): 57%
growth inhibition [10, 17]: -2%
growth inhibition [10, 18]: 35%
growth inhibition ([10]; at 50.0 µM): 45.9%
growth inhibition ([11]; at 1.2 µM): 6%
growth inhibition ([11]; at 3.7 µM): -10%
growth inhibition [11, 17]: -1%
growth inhibition ([11]; at 11.0 µM): -5%
growth inhibition ([11]; at 33.0 µM): -7%
growth inhibition [11, 18]: 32%
growth inhibition ([11]; at 50.0 µM): 78.7% (active)
growth inhibition ([11]; at 100.0 µM): 22%
growth inhibition ([12]; at 1.2 µM): 1%
growth inhibition ([12]; at 3.7 µM): -4%
growth inhibition ([12]; at 11.0 µM): 0%
growth inhibition ([12]; at 33.0 µM): 14%
growth inhibition ([12]; at 100.0 µM): 44%
growth inhibition ([13]; at 1.2 µM): 44%
growth inhibition ([13]; at 3.7 µM): 50%
growth inhibition ([13]; at 11.0 µM): 51%
growth inhibition ([13]; at 33.0 µM): 54%
growth inhibition ([13]; at 100.0 µM): 56%
growth inhibition ([14]; at 1.2 µM): 43%
growth inhibition ([14]; at 3.7 µM): 44%
growth inhibition ([14]; at 11.0 µM): 46%
growth inhibition ([14]; at 33.0 µM): 49%
growth inhibition ([14]; at 100.0 µM): 56%
growth inhibition [15, 17]: 28%
growth inhibition [15, 18]: 86% (active)
growth inhibition ([15]; at 50.0 µM): 88.8% (active)
growth inhibition ([16]; at 1.2 µM): 21%
growth inhibition ([16]; at 3.7 µM): 19%
growth inhibition ([16]; at 11.0 µM): 10%
growth inhibition ([16]; at 33.0 µM): 21%
growth inhibition ([16]; at 100.0 µM): 40%
